SNCA expr inhib = SNCA gene expression inhibition | AID 1671194 | Potency, µM (titrated, usually from 57.2 µM), inactives show at the highest dose activity change, negative = inhibition, usual class: inhibitors | HEK-293 SNCA-luciferase knock-in, luminescence, 24 h | actives 0.17% (n = 140,000);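 note: plate controls were DMSO cells for no effect and cell-free wells for full effect; nearly all actives have a fitted effect of over 45% in size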
FLuc inh = blocks purified firefly luciferase enzyme activity; P08659; purified P. pyralis luciferase, luminescence, biochemical; Potency, µM (highest dose often 115 µM), hits mostly inhibitors; actives 2.5% (n = 76,000); AID 1347043; note: % is set by controls: 0 for no effect and ±100 for the full control effect; nearly all actives have a fitted effect of over 65% in size
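Cell-free enzyme assay, 10nM P. pyralis luciferase, luciferin and ATP each at 10uM. Inhibition profiled over a 6-point titration, read as luminescence.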
HEK293 viab = reduces viability of HEK-293 SNCA reporter cells; HEK-293-SNCA-luc viability, GF-AFC fluorescence, 24 h; actives 0.12% (n = 150,000); Potency, µM (highest dose often 57.1 µM), without a hit: at the highest dose activity change, negative = cytotoxicity, most hits filed as cytotoxic;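 note: 0% = DMSO-treated cells and -100% = medium-only wells without cells; nearly all actives have a fitted effect of over 30% in size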
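Cytotoxicity counterscreen: after 24 h compound treatment of genome-edited SNCA-luciferase HEK-293 cells, live-cell protease substrate GF-AFC read by fluorescence after 30 min; activity scaled between DMSO (0%) and medium-only (-100%), curves Hill-fitted.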
NPR1 antag = antagonists of human natriuretic peptide receptor Npr1. HEK293 hNpr1 GloSensor cGMP, ANP-stimulated luminescence. Potency, µM (series often up to 46.3 µM), without a hit: top-dose activity change, negative = inhibition, hits mostly inhibitors. actives 1.6% (n = 76,000). AID 1347048; calls by dose curve; note: % is set by controls: 0 for no effect and ±100 for the full control effect; nearly all actives have a fitted effect of over 60% in size
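HEK293 cells stably expressing human Npr1 and cGMP GloSensor pGS-40F, loaded 2 h with 2% GloSensor reagent, given compound 30 min at room temperature. Luminescence read before and 20 min after 0.1 nM hNppA.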
3T3 cytotox = cytotoxic compounds in NIH 3T3 cells | NIH 3T3 viability, CellTiter-Glo ATP luminescence, 48-72 h | Potency, µM (series often up to 96.7 µM), inactives show top-dose activity change, negative = cytotoxicity, hits mostly inhibitors | actives 4.3% (n = 94,000); note: % is set by controls: 0 for no effect and ±100 for the full control effect; nearly all actives have a fitted effect of over 55% in size
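Mouse fibroblast NIH 3T3 cells, 400 per well, received compound via pintool and were incubated for 48 or 72 hr prior to CellTiter-Glo ATP luminescence measurement.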
HEK cytotox = kills HEK 293 cells. actives 6.6% (n = 94,000). Potency, µM (top dose mostly 115 µM), for the others: top-dose activity change, negative = cytotoxicity, actives largely listed as inhibitors. AID 1345083. HEK 293 viability, ATP luminescence (CellTiter-Glo), 48-72 h; note: % is set by controls: 0 for no effect and ±100 for the full control effect; nearly all actives have a fitted effect of over 60% in size
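Cells seeded first (HEK 293, 250 cells/well), then compound added by pintool. Incubation ran 48 or 72 hr at 37 degree Celsius. CellTiter-Glo was added and luminescence imaged after 10 min at room temperature.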
Npr1 antag conf = hNpr1 antagonism, confirmation assay. actives 76% (n = 1,400). HEK293 hNpr1 cGMP GloSensor luminescence, ANP-stimulated. Potency, µM (series often up to 57.6 µM), without a hit: top-dose activity change, negative = inhibition, actives largely listed as inhibitors. shares compounds with NPR1 antag; calls by dose curve; note: nearly all actives have a fitted effect of over 70% in size
Npr2 selectivity = hNpr2 antagonism, selectivity versus Npr1 | HEK293 hNpr2 GloSensor cGMP luminescence, CNP-stimulated | actives 67% (n = 1,400) | Potency, µM (doses to about 57.6 µM), for the others: top-dose activity change, negative = inhibition, most hits filed as inhibitors | shares compounds with NPR1 antag; calls by dose curve; note: nearly all actives have a fitted effect of over 70% in size
Target sequence (P20594 whole entry, looked up): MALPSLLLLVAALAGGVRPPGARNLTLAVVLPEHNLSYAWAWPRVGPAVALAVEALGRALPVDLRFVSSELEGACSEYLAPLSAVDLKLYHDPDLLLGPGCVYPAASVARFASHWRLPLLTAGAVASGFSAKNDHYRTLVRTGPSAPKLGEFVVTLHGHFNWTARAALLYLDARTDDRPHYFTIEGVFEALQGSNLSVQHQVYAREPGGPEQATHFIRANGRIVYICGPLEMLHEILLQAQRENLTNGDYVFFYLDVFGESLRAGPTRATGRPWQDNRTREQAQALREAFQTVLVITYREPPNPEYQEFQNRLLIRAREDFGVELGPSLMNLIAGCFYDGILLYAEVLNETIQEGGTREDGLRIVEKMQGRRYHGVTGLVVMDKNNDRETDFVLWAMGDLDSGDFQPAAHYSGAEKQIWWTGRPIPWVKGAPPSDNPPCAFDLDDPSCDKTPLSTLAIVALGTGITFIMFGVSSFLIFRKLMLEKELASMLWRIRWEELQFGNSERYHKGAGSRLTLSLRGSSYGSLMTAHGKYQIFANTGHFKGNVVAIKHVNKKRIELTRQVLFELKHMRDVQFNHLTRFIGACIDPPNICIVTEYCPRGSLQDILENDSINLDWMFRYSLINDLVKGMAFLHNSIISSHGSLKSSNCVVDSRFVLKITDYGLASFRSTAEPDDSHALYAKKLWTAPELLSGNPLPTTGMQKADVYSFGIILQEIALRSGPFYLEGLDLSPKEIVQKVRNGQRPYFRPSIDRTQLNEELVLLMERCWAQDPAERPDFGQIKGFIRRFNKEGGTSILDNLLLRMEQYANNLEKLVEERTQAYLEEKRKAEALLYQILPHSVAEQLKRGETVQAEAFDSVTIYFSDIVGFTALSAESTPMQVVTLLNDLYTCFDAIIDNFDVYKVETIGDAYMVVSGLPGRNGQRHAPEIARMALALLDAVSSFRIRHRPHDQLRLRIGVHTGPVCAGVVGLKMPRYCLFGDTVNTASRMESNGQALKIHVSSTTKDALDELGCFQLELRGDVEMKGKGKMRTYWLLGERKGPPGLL
FLuc counter = FLuc enzyme inhibition, Npr1 counter-screen; Potency, µM (top dose mostly 57.6 µM), without a hit: at the top dose activity change, negative = inhibition, hits mostly inhibitors; AID 1347047; purified FLuc enzyme, luminescence, Km substrate; actives 0.7% (n = 1,400); shares compounds with NPR1 antag; note: 0% is about no effect
GloSensor ctrl = counter-screen for Npr1 antagonists: GloSensor control cell line | actives 69% (n = 1,400) | Potency, µM (series often up to 57.6 µM), for inactives: at the highest dose activity change, negative = inhibition, usual class: inhibitors | HEK293 GloSensor cGMP, SNP-stimulated, luminescence | shares compounds with NPR1 antag; calls by dose curve; note: % is set by controls: 0 for no effect and ±100 for the full control effect; nearly all actives have a fitted effect of over 70% in size
Active calls of the source: *; i = inactive; ? = inconclusive; · = no result given; [ ] = another dose, or the depositor's remark. Rows were chosen to be rich in hits. Some 7.4% of all compounds tested hit in one or more screens of this group. Unless noted, calls come from the whole dose curve; as a rule, active = well fitted curve in the direction sought with a large enough effect; inconclusive = small, poorly fitted or top-dose-only effect, or another doubt; inactive = no such curve, though single readings can be large; an effect the other way counts as inactive or inconclusive. Potency is the fitted concentration of half-maximal effect.

SMILES	SNCA expr inhib	FLuc inh	HEK293 viab	NPR1 antag	3T3 cytotox	HEK cytotox	Npr1 antag conf	Npr2 selectivity	FLuc counter	GloSensor ctrl
COc1ccc(C2Cn3nnc(C(=O)N4CCN(C(=O)c5cc(C)ccc5C)CC4)c3CO2)cc1 (stereo not given)	1%	i	-8%	?	?	?	?	-23%	-1%	-15%
O=[S+]([O-])(c1ccccc1)N1CCCN(c2ccnc3ccnn23)CC1	13%	·	8%	·	?	?	·	·	·	·
Cc1nc2cccnc2n1CC1CCCN(S(=O)(=O)c2ccc(CC(C)C)cc2)C1 (stereo not given)	-40%	i	-6%	13µM*	?	32µM*	22µM*	24µM*	2%	22µM*
O=C(NCc1cccnc1)c1cnc2n[nH]c(-c3ccccc3)c2n1	·	·	·	·	·	·	25µM*	13µM*	0%[86.2 µM]	10%[86.2 µM]
CNC(=O)c1cc(C)nc2onc(C3CCCN(C(=O)Cc4ccc(OC)cc4)C3)c12 (stereo not given)	·	·	·	·	-7%	i	·	·	·	·
COC(=O)c1cccc(NC(=S)N[C@@H]2C=C[C@@H](c3c(C)nn(-c4ccccc4[N+](=O)[O-])c3C)C2)c1	?	i	?	13µM*	40µM*	40µM*	19µM*	?	-8%	24µM*
CCCn1cc(C(=O)NCC2COc3cc(OC)ccc3C2)c(C)n1 (stereo not given)	?	i	-5%	11µM*	?	?	19µM*	22µM*	-1%	19µM*
O=C(C1CCCC1)N1CCCC2(CNc3ncccc3[S+](=O)([O-])N2)C1 (stereo not given)	·	·	·	·	i	-6%	·	·	·	·
CC1=NS(=O)(=O)N(C)C=C1C(=O)OCc1nc(-c2ccc(OC(F)(F)F)cc2)no1	4%	i	-10%	10µM*	?	40µM*	15µM*	14µM*	2%	12µM*
O=C(NC1CCN(c2ccnc3ccnn23)CC1)c1ccccc1Cl	19%	·	2%	·	?	-20%	·	·	·	·
COc1ccc(CNC(=O)N2CCC(Oc3ccc(-c4noc(C5CC5)n4)cc3)C2)cc1 (stereo not given)	9%	i	?	18µM*	?	?	?	?	?	?
CC(=O)NC1(C)CCCN(c2ccc(Oc3ccccc3)cc2)C1 (stereo not given)	83%[87.6 µM]	i	-19%[87.6 µM]	18µM*	?	?	20µM*	20µM*	?	16µM*
CCc1noc(CC2CCOC3(CCN(S(=O)(=O)c4cccc(Cl)c4)CC3)C2)n1 (stereo not given)	-19%	i	2%	10µM*	?	?	22µM*	?	-2%	22µM*
O=C(NCCn1cccc1-c1nc(-c2ccc3c(c2)OCO3)no1)c1ccc(Cl)s1	59%	?	?	-17%	?	?	·	·	·	·
Cc1nn2c(c1-c1ccccc1C(N)=O)N(CCCc1ccccc1)CCC2	1.4µM*	i	?	1.1µM*	11µM*	11µM*	2.8µM*	?	0%[86.2 µM]	3.5µM*
COc1ccccc1NC(=O)Cn1ccn2nc3c(c2c1=O)CCCCC3	1%	i	-25%	-16%	i	9%	·	·	·	·
Cc1noc2c(N3CC(O)C3)cc(-c3ccsc3)nc12	-2%[87.6 µM]	i	9%[87.6 µM]	0%[70.6 µM]	?	-28%[230 µM]	·	·	·	·
CCOc1ccc(C(=O)NC2CCCN(c3cc(-c4ccc(OC)cc4)[nH]n3)C2)cc1 (stereo not given)	25%	?	-25%	-3%	-22%	?	·	·	·	·
CC(C)(C)C(=O)N[C@H]1C[C@@H](Cc2cc(CN3CCN(c4ccccc4)CC3)on2)C1(C)C	-21%	i	6%	11µM*	-34%	?	19µM*	17µM*	-1%	12µM*
Cn1ccc(NC(=O)[C@@H]2C[C@@H](c3ccc(F)cc3)N(Cc3ccccc3)C2)n1	-2%[87.6 µM]	i	1%[87.6 µM]	35µM*	?	50µM*	40µM*	35µM*	3%[86.2 µM]	35µM*
F[C@@H]1CN(Cc2ccc(C(F)(F)F)cc2)C[C@@H]1OCc1nc2ccccc2[nH]1	?	i	?	28µM*	?	79µM*	40µM*	40µM*	-2%[86.2 µM]	40µM*
Cc1ncoc1C(=O)N1CCC([C@H]2[C@@H](Oc3ccccc3)CN2C(C)C)CC1	23%	·	5%	·	-24%	-18%	·	·	·	·
CCc1[nH]c2ccc(CNC(=O)c3scc4c3OCCO4)cc2c1C	-11%	?	-4%	-9%	-28%	?	·	·	·	·
CC(c1ccc(-c2cc(N3CCN(C)CC3)nc(N)n2)cc1)N1CCOCC1 (stereo not given)	4%	i	-17%	1%	-19%	?	·	·	·	·
CC1=NS(=O)(=O)N(C)C=C1C(=O)OCc1nc(-c2ccccc2F)no1	14%	i	-4%	?	-14%	-4%	?	?	-2%	?
Cn1ncc2c(C(=O)NCc3ccc4c(c3)OCO4)cc(-c3ccc(C(F)(F)F)cc3)nc21	·	·	·	·	?	1%	·	·	·	·
CC(=O)N1CCC(Cc2ccc(C(=O)NC3CCN(Cc4ccccc4)CC3)cc2)CC1	0%	i	3%	11µM*	?	?	24µM*	?	1%	24µM*
O=C(c1ccc(Oc2ccccc2)cc1)N1CCOCC12CCN(Cc1ccccc1)CC2	-31%	i	-15%	-19%	?	?	·	·	·	·
CN1CCN(C(=O)c2cc(-c3ccccc3F)nc3c2cnn3C)CC1	·	·	·	·	-24%[138 µM]	-17%[172 µM]	·	·	·	·
